Experimental data from PubChem BioAssay AID1259343 (VanderVen Lab, College of Veterinary Medicine, Cornell …, 2017).
Out of some 6,200 compounds screened, about 2,900 (47%) were called active. Cut-off read from the data, not from the text of the source: active = inhibition above about 50%; inactive = the rest. So high a share suggests a set chosen from earlier hits. This is one part of the list.

Experiment: Mycobacterium tuberculosis growth inhibition, primary screen (AID 1259343)
Conditions: inhibition: at 10 µM, active compounds read high; outcome: 10 uM

Compound	inhibition
CC1=CC(=NNc2ncc(Cl)cc2Cl)CC(C)(C)C1	-13.2% (inactive)
CCOC(=O)CCCCCCCCCCCCC1C=CCC1 (stereo not drawn)	-30.7% (inactive)
O=C1CCC(=O)N1OCCOc1cccc(Oc2ccccc2)c1	72% (active)
COc1ccc(NC(=S)Nc2ccc3cn[nH]c3c2)cc1	68.9% (active)
CCN(CCn1cccn1)Cc1nc(-c2ccc3c(c2)OCO3)no1	90.5% (active)
Nc1nc(CSc2nnc(C3CC3)n2C2CC2)nc(Nc2ccc(F)cc2)n1	-0.78% (inactive)
Cc1ccc(-c2noc(CSc3ncccn3)n2)cc1	42.6% (inactive)
CC(C)c1nnc2sc(C3CCc4ccccc4C3)nn12 (stereo not drawn)	43.3% (inactive)
NNc1ccc2c(Cl)cc(Cl)c(O)c2n1	99.5% (active)
CC(C)c1ccc(S(=O)(=O)NCC2CCCO2)cc1 (stereo not drawn)	-25.1% (inactive)
CC(C)c1ccc(/C=N\Nc2ncnc3nc[nH]c23)cc1	58.7% (active)
COc1cccc(-c2ccc(NC(=O)C3CCCN(Cc4nccs4)C3)cc2)c1 (stereo not drawn)	48.2% (inactive)
Clc1ccc(Cl)c(SCCc2ccccn2)c1	73.3% (active)
O=S(=O)(c1ccc(Cl)cc1)c1nc(Nc2ccc(F)cc2F)sc1Cl	82.6% (active)
O=C1CCC(C(=O)N(Cc2ccc(F)cc2)c2nc(-c3ccccc3)cs2)=NN1	64.5% (active)
O=S(=O)(Nc1ccc(N2CCCC2)c(F)c1)c1cc(F)cc(F)c1	56.4% (active)
Cc1ccc(OCC(O)Cn2c(C)nc3sc4c(c3c2=O)CCC4)cc1 (stereo not drawn)	64.5% (active)
Cc1cc(NC(C)C(=O)N(C)Cc2ccccc2)ccc1Br (stereo not drawn)	50.4% (active)
CCOC(=O)c1cc(-c2ccccc2)sc1NC(=O)CC(=O)OC	81% (active)
O=C(NCCNc1ncc(C(F)(F)F)cc1Cl)C1Cc2ccccc2S1 (stereo not drawn)	46.4% (inactive)
Cc1[nH]c(=S)sc1CC(=O)Nc1cccc(OCc2ccc(F)cc2)c1	38.9% (inactive)

Compound	inhibition
O=C1OC(c2ccc(Cl)cc2)=NC1=Cc1ccc2c(c1)OCO2	15.6% (inactive)
Cc1ccc(-c2ccc(=O)n(Cc3ccccc3F)n2)cc1	28.8% (inactive)
CC1NC(=S)N(c2ccc(-c3cn4ccsc4n3)cc2)C1=O (stereo not drawn)	46.5% (inactive)
Nc1ccc2scnc2c1	94.5% (active)
CC1CC(N2CCN(c3nccs3)CC2)C(=O)O1 (stereo not drawn)	2.21% (inactive)
Cc1ccc(CSc2nc(CC(=O)NCCC(C)C)cs2)cc1	5.27% (inactive)
CCCc1sc(C(=O)Nc2nccs2)cc1CC	80.5% (active)
O=C(C=Cc1cccs1)NC1CCCCCC1	61.3% (active)
O=C(O)c1c[nH]c2c(ccc3ccccc32)c1=O	inactive
COc1ccc(Cl)c2sc(N(CCCN(C)C)C(=O)Cc3ccccc3)nc12	69.2% (active)
CCCCn1nc(C)c(C(=O)NCc2ccc(Cl)s2)c1Cl	-14.6% (inactive)
O=S(=O)(Nc1cccc(Br)c1)c1ccc(Cl)s1	84.1% (active)
N#Cc1ccc([N+](=O)[O-])c(O)c1	77.2% (active)
O=C1NC(=S)SC1=Cc1ccc(F)cc1	32.6% (inactive)
CCCc1cc(=O)[nH]c(-n2nc(C)cc2NC(=O)c2ccc(C(F)(F)F)cc2)n1	102% (active)
COc1ccc([C@H]2Oc3cc(OC)cc(OC)c3C[C@H]2O)cc1	70.8% (active)
CCCC[P+](CCCC)(CCCC)Cc1ccc(NC(=O)[C@@H](Cc2ccc3ccccc3c2)NC(=NC2CCCCC2)NC2CCCCC2)cc1	95.8% (active)
O=C(Nc1ccc(CNS(=O)(=O)c2c(Cl)cccc2Cl)cc1)C1CC1	27.6% (inactive)
O=c1[nH]c(=S)[nH]nc1Cc1ccc(Cl)c(Cl)c1	96.8% (active)
CC(=O)CSc1nc(C)nc2sc3c(c12)CCCC3	10% (inactive)
COc1c(Br)cc(Cl)cc1S(=O)(=O)NCCc1ccccc1	18% (inactive)

Compound	inhibition
COc1ccccc1-c1cc(C(=O)O)nc2cc(-c3ccc(Cl)cc3)nn12	43.3% (inactive)
CC(C)c1cccc(-c2nc3c(NCc4ccccn4)nccc3[nH]2)c1	82.7% (active)
Nc1nc(-c2cc(F)ccc2F)cs1	77.2% (active)
C(=NNc1ccc2ccccc2n1)c1ccc2c(c1)OCCO2	27.8% (inactive)
CCOc1ccccc1CSc1nc2ccsc2c(=O)n1C	102% (active)
Cc1cc(C)c2sc(NCC(C)C)nc2c1	13.6% (inactive)
Cc1csc(NC(=O)COc2c(C)cc(Cl)cc2C)n1	73.9% (active)
Cc1ccc(S(=O)(=O)Nc2cc(C(C)C)no2)s1	43.6% (inactive)
COc1ccc(NC(=O)Nc2cccc(-c3ccc(N4CCCC4)nn3)c2)cc1	66.1% (active)
FC(F)(F)c1cccc(C(OCCN2CCN(Cc3ccco3)CC2)c2ccccc2)c1 (stereo not drawn)	-3.93% (inactive)
O=C(NCCc1ccc(C(F)(F)F)cc1)NCCc1cccs1	31.3% (inactive)
Cc1ccc2ncn(Cc3nc(-c4ccc(C)c(F)c4)no3)c(=O)c2c1	-6.02% (inactive)
CCCC(=O)NC(=S)Nc1ccc2nn(-c3ccccc3)nc2c1	79.1% (active)
COc1cccc(OC)c1OCCCOc1ccc(Cl)cc1Cl	89.4% (active)
NC(CCc1ccccc1)c1csc(Nc2nncc3ccccc23)n1 (stereo not drawn)	81% (active)
Nc1ccc2nc(SCc3ccc(F)cc3)sc2c1	16.7% (inactive)
O=C(NN=Cc1ccc(O)cc1)c1cc(C23CC4CC(CC(C4)C2)C3)[nH]n1	16.7% (inactive)
O=c1c2c3c(sc2ncn1Cc1cccc2ccccc12)CCCC3	21.4% (inactive)
C=CCSc1nn2c(=O)c3ccccc3nc2s1	97.6% (active)
CCc1ccc(CNC(=O)c2cncc(Br)c2)s1	83.2% (active)
COc1cccc(OCCN2CCN(c3ncnc4sc5c(c34)CCCC5)CC2)c1	36.6% (inactive)
